A selection: hits, their analogues and other compounds. The true share with any hit is near 4%.
Wnt act = activators of Wnt/beta-catenin signaling; 1.2% of 300,000 active; Wnt/beta-catenin reporter cell assay, activator, plate reader; activation, % at 9.35 µM; in the data active = activation above about 30%, passing the limit was not always enough; inconclusive = no clear call, values can overlap the other calls;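 note: 0% = neutral control wells and 100% = positive control wells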
EWS-Fli block = EWS/Fli transcriptional activity inhibition | A673 NR0B1-luciferase reporter, viability-normalised | inhibition, % at 12.6 µM | 0.67% of 350,000 active;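 active = mean inhibition of at least 50% after viability correction, with every replicate also passing that limit; inconclusive = mean reaches 50% but only one of two replicates passes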;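 note: firefly luciferase signal divided by Alamar Blue viability fluorescence both relative to DMSO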
esBAF inh = inhibitors of esBAF chromatin remodeling in mouse ES cells; Bmi1-luciferase knock-in reporter, 24 h; 100% = twice the neutral-well signal; reporter increase, % at 12.5 µM; 2% of 350,000 active; in the data active = activation above about 40%; inconclusive = no clear call, values can overlap the other calls;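 note: 0% = median of the plate's neutral control wells and 100% = double that signal; a rise in the Bmi1 reporter signal indicates esBAF inhibition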
PAX8 inh HTS = inhibitors of PAX8 transcriptional activity in RMG-I cells | RMG-I TPO-luciferase reporter, SteadyGlo, 24 h | inhibition, % at 12.6 µM | 1.2% of 360,000 active;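 active = mean replicate inhibition at least 60% with every replicate also reaching 60%; inconclusive = only one of the two criteria is met; inactive = mean below 60% and not all replicates reaching 60%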;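 note: luciferase light reporting Pax8 driven TPO promoter activity; plate controls were median of neutral control wells for no effect and mitoxantrone controls for full effect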
MITF act = MITF TRPM1 promoter activation in melanoma cells; activation, % at 12.5 µM; 0.75% of 300,000 active; SK-MEL-5 TRPM1-promoter luciferase, 24 h; % of positive control, neutral wells = 0;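 active = mean activation of at least 80% with every replicate also reaching 80%; inconclusive = mean reaches 80% but some replicate falls short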;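 note: 0% = neutral control wells and 100% = parthenolide positive control wells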
TRPM1 prom inh = MITF TRPM1 promoter inhibition in SK-MEL-5 cells | SK-MEL-5 TRPM1 promoter luciferase, 24 h | inhibition, % at 12.5 µM | 0.83% of 330,000 active | AID 488899;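 active = mean inhibition across replicates of 60% or more, whatever share of single replicates reaches that level; inconclusive = some that reach 60%, reason not given; inactive = mean inhibition across replicates below 60%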
* marks the source's active call; other numbers are inactive results; ? = inconclusive; . = no result shown.

SMILES	Wnt act	EWS-Fli block	esBAF inh	PAX8 inh HTS	MITF act	TRPM1 prom inh
CO[C@@H]1CN(C)C(=O)c2cc(NC(C)=O)ccc2OC[C@@H](C)N(C(=O)c2ccccn2)C[C@H]1C	.	3	-2	.	.	.
C[C@@H]1CN([C@@H](C)CO)C(=O)c2cc(-c3cccc(F)c3)cnc2O[C@@H]1CN(C)Cc1ccccn1	.	4	-8	-6	.	.
CCCCNC(=O)CSc1nc2ccc(N3CCOCC3)cc2c(=O)n1Cc1ccc(OC)cc1	15	-16	64*	-25	48	-46
Nc1cc2ccccc2oc1=O	.	.	5	.	-2	5
Cc1ccc(C(=O)NCc2ccc(F)cc2)s1	5	-37	.	-15	.	-19
COc1ccc(Cn2c(-c3ccco3)nc3oc4cc(OC)ccc4c(=O)c3c2=O)cc1	24	.	?	-49	69	-114
O=C(Nc1cccc(Cl)c1)c1cnn2cccnc12	.	.	39	.	89*	-78
CCCS/C(N)=N/N=C/c1cc(C)ccc1O	.	.	.	.	123*	-136
COc1ccc(NC(=O)/C=C/c2ccc(F)cc2)cn1	19	-95	.	-136	39	-37
COc1ccc2oc(=N)c(C(=O)Nc3ccccc3Cl)cc2c1	25	-125	56*	-90	.	-65
Cc1ccc(OC(=O)c2cccc([N+](=O)[O-])c2)c(-n2nc3ccccc3n2)c1	43*	.	84*	-177	76	-64
CC1(C(=O)Nc2cccc(OC(F)(F)F)c2)Cc2c(-c3cccc(C(F)(F)F)c3)ccnc2O1 (stereo not drawn)	0	8	-6	16	.	.
CCOc1ccccc1Oc1coc2cc(OCC(=O)O)ccc2c1=O	-14	5	-1	-1	3	-1
COc1ccc(OCc2cc(C(=O)N(C)C3CCOCC3)no2)c2ccccc12	13	.	38	-78	16	-8
CCN1CCN(c2nc(-c3cccs3)nc3ccccc23)CC1	2	-14	.	134*	-6	2
CCCC#Cc1ccc2c(c1)[C@H]1[C@H](CCN1S(=O)(=O)c1ccc(C)cc1)[C@H](CO)N2C	.	18	-5	-5	.	.
Cc1ccc(S(=O)(=O)N(C)C[C@@H]2Oc3c(NC(=O)NC4CCCCC4)cccc3C(=O)N([C@H](C)CO)C[C@H]2C)cc1	.	1	1	-2	.	.
CCCc1nn(C)c(C(=O)Nc2ccc(C)c(C)c2)c1Cl	12	-98	70*	-96	62	-62
C[C@@H]1CN([C@@H](C)CO)C(=O)c2cccc(NC(=O)Nc3ccc(F)cc3)c2O[C@H]1CN(C)C(=O)Nc1ccc2c(c1)OCO2	.	9	8	.	.	.
C[C@@H]1CN([C@@H](C)CO)C(=O)c2cc(NC(=O)c3ccncc3)ccc2O[C@@H]1CN(C)Cc1ccc(-c2ccccc2)cc1	.	17	-6	15	.	.
CCOC(=O)CNc1ccc(C(=O)OCC)cc1[N+](=O)[O-]	4	.	.	7	0	-3
COc1ccc(C2CC(c3ccc(OC)c(OC)c3)=NN2S(C)(=O)=O)cc1 (stereo not drawn)	45*	-86	71*	-116	87*	-78
N/C(=N\OC(=O)c1ccc(Cl)cc1)c1ccn[nH]1	49*	-1	-27	-21	?	-78
Cn1cnc([N+](=O)[O-])c1S(=O)(=O)Nc1ccccc1	-6	-25	-2	0	-6	9
CCCc1nc2ccc(C)cn2c1Cc1ccccc1	-2	-64	51*	-157	.	.
SMILES	Wnt act	EWS-Fli block	esBAF inh	PAX8 inh HTS	MITF act	TRPM1 prom inh
CC(=O)N1N=C(c2ccc(C(C)(C)C)cc2)OC1(C)C	1	16	.	70*	-4	5
C[C@@H]1CCCCO[C@H](CN(C)Cc2ccc(C(F)(F)F)cc2)[C@@H](C)CN([C@@H](C)CO)C(=O)c2cc(NC(=O)Cc3ccccc3)ccc2O1	.	-2	-2	85*	.	.
C[C@H](CO)N1C[C@H](C)[C@@H](CN(C)CC2CCCCC2)Oc2ccc(NC(=O)Nc3ccc4c(c3)OCO4)cc2CC1=O	.	0	-1	90*	.	.
Cc1ccc(/C=C/C(=O)Nc2ccc(N(C)C)cc2)o1	.	.	52*	-113	115*	-113
C[C@@H]1CN([C@@H](C)CO)C(=O)c2cc(NS(=O)(=O)c3cn(C)cn3)ccc2O[C@@H]1CN(C)S(=O)(=O)c1cn(C)cn1	.	-7	-1	12	.	.
CC1CCCC(C)N1CCCNC(=O)c1ccc2nc(N3CCCCC3)sc2c1 (stereo not drawn)	-3	-60	72*	-179	.	.
COc1cccc(NC(=O)N(C)C[C@@H]2Oc3cc(C#Cc4ccc(F)cc4)ccc3S(=O)(=O)N([C@H](C)CO)C[C@@H]2C)c1	.	0	-14	.	.	.
C[C@@H]1CN([C@@H](C)CO)C(=O)Cc2cc(NS(=O)(=O)c3ccc(Cl)cc3)ccc2O[C@H]1CN(C)Cc1ccc(Cl)c(Cl)c1	.	31	3	86*	.	.
O=c1c2sccc2nc(SCc2ccc([N+](=O)[O-])cc2)n1Cc1ccccn1	9	-4	.	69*	35	-22
Cc1ccc2nc(-c3cc(-c4ccccc4)no3)cn2c1	18	69*	-55	40	-30	31
COc1ccc(N(C(=O)CCl)C(C(=O)NC2CCCCC2)c2cccnc2)cc1 (stereo not drawn)	-10	.	.	113*	-87	87*
CCCc1nn(C)c(C(=O)Nc2ccc(CC)cc2)c1Cl	.	.	.	.	8	-8
CCOC(=O)c1ccc(NC(=S)Nc2ccc(C)cc2)cc1	3	-3	19	3	-2	4
O=C1c2ccccc2-n2c1nc1ccccc1c2=O	0	42	45*	.	.	.
C[C@H]1CN([C@@H](C)CO)C(=O)c2cc(C#CC3(O)CCCC3)cnc2O[C@@H]1CN(C)C(=O)CC1CC1	.	0	7	.	.	.
O=C(N/N=C/c1ccccc1)c1ccc(CN2C(=O)c3cccc4cccc2c34)cc1	3	-15	.	32	2	0
CN1C(=O)c2cc(NC(=O)C3CCCC3)ccc2OC[C@H]2O[C@@H](CC(=O)NCC(F)(F)F)CC[C@H]21	.	2	-6	-9	.	.
O=C(Cn1ccsc1=NC(=O)C(F)(F)F)c1ccccc1	.	.	49*	.	79	-77
COc1ccc(-c2ccc(C3[C@H]4CNC[C@@H]3N4S(=O)(=O)c3cccc(OC)c3)cc2)cc1 (stereo partly drawn)	.	-5	.	5	.	.
C[C@@H]1CCCCO[C@@H](CN(C)CC2CC2)[C@H](C)CN([C@H](C)CO)C(=O)c2cc(NS(C)(=O)=O)ccc2O1	.	.	-5	2	.	.
O=C(NC1CCC1)[C@H]1[C@H](CO)[C@H]2Cn3c(ccc(C4=CCCC4)c3=O)[C@@H]1N2CC1CC1	.	-1	5	.	.	.
CC(=O)N1N=C(c2ccc3ccccc3c2)OC1(C)C	0	.	.	-19	1	-7
COc1ccc(C)cc1NC(=O)CNC(c1ccccc1)c1ccc(C)cc1 (stereo not drawn)	-5	55*	-20	8	-27	26

High-throughput results: PubChem, Broad Institute
